From PubChem BioAssay
A350 fluor: A350 region autofluorescence; AID 590; hit rate 11% among 59,000; Compound autofluorescence, 340/450 nm, Alexa 350 dye-equivalents; stronger effect = higher value; max dye-equivalent concentration, M; in the data active = max dye-equivalent concentration above about 10 nM; inconclusive = mostly about 1.1 nM to 9.6 nM
HADH2 inh: HADH2 (human) dehydrogenase inhibition; recombinant HADH2, NADH fluorescence, beta-hydroxybutyryl-CoA; Q99714; hit rate 3.4% among 73,000; Potency, µM (titrated, usually from 57.1 µM), inactives show at the top dose activity change, negative = inhibition, actives largely listed as inhibitors; AID 886; note: potency is the fitted concentration of half-maximal effect; % is set by controls: 0 for no effect and ±100 for the full control effect; nearly all actives have a fitted effect of over 60% in size
Target sequence (Q99714 whole entry, looked up, one chain of several): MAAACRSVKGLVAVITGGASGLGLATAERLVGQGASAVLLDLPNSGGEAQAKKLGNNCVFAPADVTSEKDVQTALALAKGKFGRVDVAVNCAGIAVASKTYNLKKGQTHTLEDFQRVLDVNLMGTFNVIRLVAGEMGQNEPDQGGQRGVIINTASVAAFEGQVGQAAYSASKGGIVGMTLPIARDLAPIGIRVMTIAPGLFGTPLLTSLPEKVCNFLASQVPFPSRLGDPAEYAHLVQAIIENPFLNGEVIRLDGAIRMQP
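Buffer 100 mM Tris-HCl pH 9.0/0.01% Tween-20; HADH2 20 nM; NAD+ 1 mM; beta-hydroxybutyryl-CoA 90 uM (all final). 15 min cpd preincubation, RT.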
AID923: qHTS Assay for Allosteric/Competitive Inhibitors of Caspase-1: Spectroscopic Profiling in AFC Spectral Region. compound fluorescence, AFC spectral region (405/520 nm). Potency, µM (titrated, usually from 57.5 µM), inactives show top-dose fluorescence increase, hits mostly activators. hit rate 1.1% among 75,000. AID 923, 2007; note: potency is the fitted concentration of half-maximal effect; 0% is about no effect
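Compound autofluorescence profiled at 405 nm ex/520 nm em during kinetic caspase 1 run (50 nM enzyme, 5 uM Ac-WEHD-AFC, HEPES pH 7.5, 10 mM DTT). Titration up to 57 uM; baseline from regression intercept, normalized to AFC standard curve.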
HSD17B inh: HSD17B dehydrogenase inhibition. Q99714. recombinant HSD17B10, NADH fluorescence kinetic. Potency, µM (titrated, usually from 57.1 µM), for inactives: at the highest dose activity change, negative = inhibition, most hits filed as inhibitors. hit rate 7.6% among 75,000. AID 893;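 note: the protocol describes HADH2 (HSD17B10) and not the HSD17B4 of the title; potency is the fitted concentration of half-maximal effect; % is set by controls: 0 for no effect and ±100 for the full control effect; nearly all actives have a fitted effect of over 70% in size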
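Activity followed as NADH fluorescence increase (ex 360, em 450 nm) every 30 seconds for 4 min, using final 90 uM beta-hydroxybutyryl CoA and 1 mM NAD+. Recombinant His-tagged enzyme, 20 nM, pH 9.0 Tris buffer, 15 min compound preincubation.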
4MU fluor: compounds fluorescent in 4-MU spectral region; compound autofluorescence, 340/450 nm, 4-MU equivalents; stronger effect = higher value; max dye-equivalent concentration, M; hit rate 11% among 59,000; AID 589; in the data active = max dye-equivalent concentration above about 10 nM; inconclusive = mostly about 1.1 nM to 9.6 nM
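Compounds in 100 mM Tris, pH 8.0, sat 15 min at room temperature before fluorescence was read at 340 nm excitation/450 nm emission; a per-plate six-point 4-MU standard curve converted signals to dye-equivalent concentration at each compound concentration.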
CRE Fsk mod: modulators of forskolin-stimulated CRE signaling in CHO cells; Potency, µM (highest dose often 38.2 µM), inactives show top-dose activity change, negative = inhibition, usual class: activators; CHO CRE-bla reporter (cAMP response element driving beta-lactamase), forskolin EC10, beta-lactamase ratio; hit rate 2.5% among 71,000; AID 662; active = well fitted activation curve with a large enough effect in the signal ratio, with a control signal flat, not every such curve was filed as active; inconclusive = small, poorly fitted or top-dose-only effect, or effect the other way, or a change in a side signal; the % refers to the signal ratio; note: potency is the fitted concentration of half-maximal effect; % of control where 0% means no effect
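CHO CRE-bla cells, overnight plating in Opti-MEM with 0.5% dialyzed FBS; cpd titration + EC10 NKH 477, 3 h 37 °C; CCF4 2 h RT; ex 405/em 460 vs 530 ratio → %Activity, AC50.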
* = called active by the depositor; [ ] = remark or other dose. In the library only some 14% were active in any assay of this set; here they are far more common. Unless noted, calls come from the whole dose curve; as a rule, active = well fitted curve in the direction sought with a large enough effect; inconclusive = small, poorly fitted or top-dose-only effect, or another doubt; inactive = no such curve, though single readings can be large; an effect the other way counts as inactive or inconclusive.

What do the screens show for `O=C(CSc1nccc2ccccc12)N1CCN(c2ccccn2)CC1`?
HADH2 inh: -13.9%; AID923: 0.8%; HSD17B inh: -5.0%; CRE Fsk mod: 0.4%

Results for Cc1nc2cnc(N3CCN(C)CC3)nc2n(CCc2ccccc2)c1=O ?
A350 fluor: inconclusive; HADH2 inh: 12.1%; AID923: 8.3%; HSD17B inh: 31.6µM*; 4MU fluor: inconclusive; CRE Fsk mod: inconclusive

How did NC(=O)C1(N2CCCCC2)CCN(Cc2nc3ccccc3c(=O)[nH]2)CC1 do in these assays?
A350 fluor: 1.03e-08M*; HADH2 inh: 1.1%; AID923: -0.3%; HSD17B inh: -10.8%; 4MU fluor: inconclusive; CRE Fsk mod: -6.7%

How did CCOC(=O)C1=C(C)NC(C)=C(C(=O)OCC)C1C(=O)O do in these assays?
HADH2 inh: -7.9%; AID923: 1.5%; HSD17B inh: 2.0%; CRE Fsk mod: 0.9%

How did Cc1c(NC(=O)COC(=O)c2cc3c4ccccc4n(C)c3s2)c(=O)n(-c2ccccc2)n1C do in these assays?
A350 fluor: 5.61e-08M*; HADH2 inh: inconclusive; AID923: -3.5%; HSD17B inh: 15.8µM*; 4MU fluor: 5.65e-08M*; CRE Fsk mod: inconclusive

How did O=C1C(Cl)=C(Sc2nnc3c4ccccc4c4ccccc4c3n2)C(=O)c2ccccc21 do in these assays?
A350 fluor: inconclusive; HADH2 inh: 3.16µM*; AID923: 3.6%[11.5 µM]; HSD17B inh: inconclusive; 4MU fluor: inconclusive; CRE Fsk mod: 11.7%[7.6 µM]

What do the screens show for `C[C@@H]1[C@H](O)[C@@H](C)/C=C/C=C/C=C/C=C/C=C/C=C/C=C/[C@H](O[C@@H]2O[C@H](C)[C@@H](O)[C@H](N)[C@@H]2O)C[C@@H]2O[C@](O)(C[C@@H](O)C[C@@H](O)[C@H](O)CC[C@@H](O)C[C@@H](O)CC(=O)O[C@H]1C)C[C@H](O)[C@H]2C(=O)O`?
HADH2 inh: inconclusive; AID923: 8.2%; HSD17B inh: 31.6µM*; CRE Fsk mod: -5.7%

How did C[C@@H]1c2ccccc2Cn2cc3c(c21)C(=O)c1cccc(OP(=O)(O)OCc2ccccc2)c1C3=O do in these assays?
A350 fluor: 2.7e-08M*; HADH2 inh: 3.16µM*; AID923: 8.2%[11.5 µM]; HSD17B inh: inconclusive; 4MU fluor: 2.82e-08M*; CRE Fsk mod: -9.7%[7.6 µM]

What do the screens show for `COc1ccccc1-c1ccc2ncnc(N3CCN(C)CC3)c2c1`?
A350 fluor: inactive; HADH2 inh: 15.9%; AID923: -0.8%; HSD17B inh: -1.5%; 4MU fluor: inactive; CRE Fsk mod: 14.9%

Results for CC1CN(Cc2cc(=O)n3ccsc3n2)CC(C)O1 (stereo not drawn) ?
A350 fluor: 2.02e-08M*; HADH2 inh: -6.1%; AID923: 0.6%; HSD17B inh: 108.3%; 4MU fluor: 1.43e-08M*; CRE Fsk mod: -1.8%

What do the screens show for `FC(F)(F)c1ccc(C2[C@H]3CN(Cc4cccnc4)[C@H](c4ccccc4)C34CC2(c2ccccc2)C4)cc1` (stereo partly drawn)?
AID923: 2.4%; HSD17B inh: -3.5%

What do the screens show for `CCN(C1CCCCC1)S(=O)(=O)c1ccc(C(=O)O)cc1`?
A350 fluor: inactive; HADH2 inh: 3.3%; AID923: 0.9%; HSD17B inh: 7.8%; 4MU fluor: inactive; CRE Fsk mod: -2.5%

Results for Cc1cccc(Nc2nc(N)nc(CN3CCN(c4ccccc4)CC3)n2)c1 ?
A350 fluor: inactive; HADH2 inh: -6.7%; AID923: 0.3%; HSD17B inh: 1.7%; 4MU fluor: inactive; CRE Fsk mod: inconclusive

What do the screens show for `Cc1nn(-c2ccc(F)cc2)c(C)c1NS(=O)(=O)c1ccc(Cl)cc1`?
A350 fluor: inactive; HADH2 inh: -3.7%; AID923: -1.2%; HSD17B inh: -19.2%; 4MU fluor: inactive; CRE Fsk mod: -16.6%

How did CC(=O)OC[C@H]1O[C@@H](O/N=C(\C)CCN2CCCc3nc(C)c(C)cc32)[C@H](OC(C)=O)[C@@H](OC(C)=O)[C@H]1OC(C)=O do in these assays?
HADH2 inh: -2.5%[11.4 µM]; AID923: 3.9%[11.5 µM]; HSD17B inh: inconclusive

Results for CCC(=O)N[C@@H]1Cc2ccccc2[C@@H](c2ccccc2)C1 ?
HADH2 inh: -0.7%; AID923: -2.2%; HSD17B inh: 1.7%; CRE Fsk mod: -23.5%

Results for N=C1C(c2nc3ccccc3c(=O)[nH]2)=C(O)CN1CCO ?
A350 fluor: inconclusive; HADH2 inh: -10.6%; AID923: 1.7%; HSD17B inh: 3.16µM*; 4MU fluor: inconclusive; CRE Fsk mod: -1.6%

Results for CC(=O)Nc1cccc(-c2nnc(SCC(=O)N3CCCCC3)n2C)c1 ?
A350 fluor: 4.46e-07M*; HADH2 inh: 17.3%; AID923: 1.4%; HSD17B inh: 25.1µM*; 4MU fluor: 3.79e-07M*; CRE Fsk mod: 0.8%

What do the screens show for `CCCCCCCCCCCCCCC(C(=O)O)C(O)(CC(=O)OC)C(=O)O` (stereo not drawn)?
AID923: -0.5%; HSD17B inh: inconclusive

How did CCOc1cc(/C=N/n2cnnc2)cc(Br)c1O do in these assays?
A350 fluor: 3.97e-08M*; HADH2 inh: -18.6%; AID923: 5.3%; HSD17B inh: inconclusive; 4MU fluor: 4.26e-08M*; CRE Fsk mod: 3.1%

Results for Cn1c(C(=O)NCc2ccccn2)cc2c(=O)n(C)c3ccccc3c21 ?
HADH2 inh: 9.7%; AID923: 0.4%; HSD17B inh: 25.1µM*; CRE Fsk mod: 5.01µM*

Results for CCOC(=O)c1cc2c(=O)n(C)c3ccccc3c2s1 ?
A350 fluor: 1.94e-08M*; HADH2 inh: 13.9%; AID923: -0.7%; HSD17B inh: inconclusive; 4MU fluor: 1.9e-08M*; CRE Fsk mod: inconclusive

What do the screens show for `O=C(O)c1ccc2c(c1C(=O)O)C(=O)OC2(c1ccc(O)cc1)c1ccc(O)cc1`?
A350 fluor: inactive; HADH2 inh: -1.4%[11.4 µM]; AID923: -2.5%[11.5 µM]; HSD17B inh: 4.3%[11.4 µM]; 4MU fluor: inactive; CRE Fsk mod: 14.8%[7.6 µM]

What do the screens show for `Cc1ccc(C(=O)O[C@@H](C(=O)O)[C@@H](OC(=O)c2ccc(C)cc2)C(=O)O)cc1` (tested in a mixture with another compound)?
A350 fluor: inactive; HADH2 inh: -7.2%; AID923: -0.8%; HSD17B inh: 4.6%; 4MU fluor: inactive; CRE Fsk mod: -5.4%

What do the screens show for `Cc1noc(C)c1COC(=O)c1ccc2c(c1)S(=O)(=O)c1ccccc1C2=O`?
A350 fluor: inactive; HADH2 inh: 1.1%; AID923: -0.9%; HSD17B inh: 8.0%; 4MU fluor: inactive; CRE Fsk mod: 2µM*

Results for CC(C)CO/N=C1/C[C@@H](O)[C@@H](O)[C@@H]2[C@@H]3C(=O)N(Cc4ccc5c(c4)OCO5)C(=O)[C@H]3CC[C@H]12 ?
HADH2 inh: 10.5%[11.4 µM]; AID923: 0.2%[11.5 µM]; HSD17B inh: 2.1%[11.4 µM]
